Records with an inconclusive call do not appear. Activity calls are given as the source filed them.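 Rule for the calls, unless noted: active = response below a set limit, under 55% cells CD8-positive and vesicle-bound, and CD8 cells' 90th-percentile brightness under 279; inactive = the rest.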
Assays:
[1] = rapamycin-like changes in RPL19A-GFP expression – cell-based, S. cerevisiae, multiplex flow cytometry, primary screen (AID 1862; in the data active = percent of DMSO control GFP below about 86%;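 note: lower values mimic rapamycin by blocking the RPL19A rise seen in DMSO cells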); details: S. cerevisiae RPL19A-GFP strain, flow cytometry fluorescence, 3 h; at 10 µM; stronger effect = lower value
[2] = TOR pathway GLN3 branch reporter MEP2-GFP changes – S. cerevisiae, multiplex flow cytometry, primary screen (AID 1867;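 active = GFP response, as percent of the DMSO control, above the screen-wide mean plus 3 SD, about 139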;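 note: median GFP channel fluorescence of barcode-gated MEP2-GFP cells measured by flow cytometry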); details: S. cerevisiae MEP2-GFP strain, 3 h, at 10 µM, stronger effect = higher value, 100% means same as DMSO wells
[3] = TOR pathway RTG branch CIT2 reporter changes – S. cerevisiae, GFP fusion, multiplex flow cytometry, primary screen (AID 1870;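 active = percent response above a set limit, the screen-wide mean plus 3 SD, cut at about 130% in these data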;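 note: barcoded CIT2-GFP strain pooled with four other GFP strains with rapamycin as positive control; median GFP fluorescence per well over plate mean of DMSO wells so 100% = DMSO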); details: S. cerevisiae CIT2-GFP expression, 3 h, at 10 µM, stronger effect = higher value
[4] = TOR pathway LAP4-GFP level changes – S. cerevisiae, multiplex flow cytometry, primary screen (AID 1873;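 active = GFP signal, as percent of the solvent control, above the screen mean plus 3 SD, about 149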); details: S. cerevisiae LAP4-GFP expression, 3 h, at 10 µM, stronger effect = higher value
[5] = yeast AGP1-GFP level changes, GLN3 branch – cell-based, multiplex flow cytometry, S. cerevisiae, primary screen (AID 1887;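 active = GFP signal above the screen-wide mean plus 3 SD, that is over about 124.5% of the solvent control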;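 note: AGP1-GFP fusion strain of S. cerevisiae within a five-strain barcoded multiplex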); details: 3 h, at 10 µM, stronger effect = higher value
[6] = reduced mouse 2C T cell binding to pMHC/ICAM-1 vesicles – MLPCN validation set, flow cytometry, LFA-1/ICAM-1 modulator project, pilot screen (AID 2523); details: 2C mouse CD8+ T cells, at 7 µM, stronger effect = lower value; double positive events: measured here: CD8+/vesicle+ event percentage;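 for vesicle binding response: mean PE anti-B7-1 fluorescence of CD8+ cells relative to row control; 100% = QL9-loaded vesicles with DMSO vehicle in the same plate row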
[7] = molecular target: Integrin beta-1 (Homo sapiens) + Integrin alpha-4 (Homo sapiens) (UniProt P13612+P05556); assay: alpha4beta1 integrin LIBS antibody binding reduction – U937 cells, HUTS-21 mAb, flow cytometry, validation set, VLA-4 allosteric modulator project, pilot screen (AID 2674;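 active = inhibition above 50%, about 3 SD of the validation set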;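 note: antibody binding induced by the VLA-4 ligand LDV present at three times its Kd; 0% = LDV ligand with antibody and no compound and 100% = antibody without LDV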); details: HUTS-21 LIBS mAb binding, at 6.7 µM, stronger effect = higher value, binding induced by LDV ligand
Chain of Integrin beta-1 (Homo sapiens) + Integrin alpha-4 (Homo sapiens) (P05556 whole entry, looked up): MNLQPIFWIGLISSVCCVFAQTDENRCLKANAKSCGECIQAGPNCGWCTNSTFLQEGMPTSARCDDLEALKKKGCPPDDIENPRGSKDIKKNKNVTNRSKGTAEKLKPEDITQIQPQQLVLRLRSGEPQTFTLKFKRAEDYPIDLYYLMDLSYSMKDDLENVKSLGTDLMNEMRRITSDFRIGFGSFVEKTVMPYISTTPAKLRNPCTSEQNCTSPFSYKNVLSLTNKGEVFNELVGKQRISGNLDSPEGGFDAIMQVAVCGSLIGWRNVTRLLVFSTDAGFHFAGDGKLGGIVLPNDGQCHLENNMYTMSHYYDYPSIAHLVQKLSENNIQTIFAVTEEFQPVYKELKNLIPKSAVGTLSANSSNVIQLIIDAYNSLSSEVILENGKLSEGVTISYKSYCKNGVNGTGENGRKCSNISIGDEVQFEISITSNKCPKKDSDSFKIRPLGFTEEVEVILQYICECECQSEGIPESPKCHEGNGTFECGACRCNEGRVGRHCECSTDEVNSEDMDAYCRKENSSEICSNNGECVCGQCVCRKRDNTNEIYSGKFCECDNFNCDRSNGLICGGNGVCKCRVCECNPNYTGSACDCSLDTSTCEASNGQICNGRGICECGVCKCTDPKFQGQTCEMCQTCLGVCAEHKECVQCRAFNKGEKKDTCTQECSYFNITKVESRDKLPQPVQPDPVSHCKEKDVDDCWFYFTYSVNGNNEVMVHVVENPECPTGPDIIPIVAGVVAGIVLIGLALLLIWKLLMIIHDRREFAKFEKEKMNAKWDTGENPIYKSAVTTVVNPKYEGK
Chain of Integrin beta-1 (Homo sapiens) + Integrin alpha-4 (Homo sapiens) (P13612 whole entry, looked up): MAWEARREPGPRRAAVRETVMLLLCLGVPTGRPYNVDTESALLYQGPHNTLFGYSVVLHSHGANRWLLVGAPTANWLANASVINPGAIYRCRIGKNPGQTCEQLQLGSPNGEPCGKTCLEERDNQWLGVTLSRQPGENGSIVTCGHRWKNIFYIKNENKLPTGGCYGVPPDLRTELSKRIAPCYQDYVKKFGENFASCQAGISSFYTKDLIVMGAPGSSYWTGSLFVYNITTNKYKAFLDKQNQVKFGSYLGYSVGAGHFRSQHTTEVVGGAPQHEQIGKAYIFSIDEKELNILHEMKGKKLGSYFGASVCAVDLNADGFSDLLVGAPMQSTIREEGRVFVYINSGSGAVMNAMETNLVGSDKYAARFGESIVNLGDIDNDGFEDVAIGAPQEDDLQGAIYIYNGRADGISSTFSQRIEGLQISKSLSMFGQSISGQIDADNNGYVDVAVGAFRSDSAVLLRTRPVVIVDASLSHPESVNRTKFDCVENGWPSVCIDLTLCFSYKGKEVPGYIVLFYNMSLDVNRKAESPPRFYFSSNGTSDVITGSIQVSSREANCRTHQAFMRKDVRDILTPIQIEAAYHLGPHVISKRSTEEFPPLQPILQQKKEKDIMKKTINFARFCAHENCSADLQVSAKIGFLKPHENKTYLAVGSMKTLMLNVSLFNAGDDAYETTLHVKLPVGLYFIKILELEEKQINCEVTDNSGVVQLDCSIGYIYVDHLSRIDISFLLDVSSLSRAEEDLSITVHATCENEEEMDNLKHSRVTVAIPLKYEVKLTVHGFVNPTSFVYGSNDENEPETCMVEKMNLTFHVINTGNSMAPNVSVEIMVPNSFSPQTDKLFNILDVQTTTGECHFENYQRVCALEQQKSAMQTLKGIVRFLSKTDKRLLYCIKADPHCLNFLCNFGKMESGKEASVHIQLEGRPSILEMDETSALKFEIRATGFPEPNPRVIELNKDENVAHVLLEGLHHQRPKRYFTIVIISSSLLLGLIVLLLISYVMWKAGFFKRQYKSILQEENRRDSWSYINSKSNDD

[8] = calorie-restriction mimetic ROS inhibitors, yeast – validation compound set, pilot screen (AID 2706;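 active = superoxide response below 65% of plate, a cut near 3 SD across the whole screen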;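 note: yeast exposed to compound for one week at 30 degrees C before staining; 100% = mean of all compound wells on the same plate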); details: S. cerevisiae aging, superoxide DHE fluorescence; at 10 µM; stronger effect = lower value
[9] = molecular target: Beta-adrenergic receptor kinase 1 (Homo sapiens) (UniProt P25098); assay: GRK2 binders displacing RNA aptamer, biochemical, validation, human GRK2, bead flow cytometry (AID 488806;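 active = aptamer binding inhibition above 30%, about 3 SD of noise from non-fluorescent compounds; inactive = inhibition at or below 30%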); details: bead-bound GRK2, FAM-aptamer displacement, at 10 µM, stronger effect = higher value
Chain of Beta-adrenergic receptor kinase 1 (Homo sapiens) (P25098 whole entry, looked up): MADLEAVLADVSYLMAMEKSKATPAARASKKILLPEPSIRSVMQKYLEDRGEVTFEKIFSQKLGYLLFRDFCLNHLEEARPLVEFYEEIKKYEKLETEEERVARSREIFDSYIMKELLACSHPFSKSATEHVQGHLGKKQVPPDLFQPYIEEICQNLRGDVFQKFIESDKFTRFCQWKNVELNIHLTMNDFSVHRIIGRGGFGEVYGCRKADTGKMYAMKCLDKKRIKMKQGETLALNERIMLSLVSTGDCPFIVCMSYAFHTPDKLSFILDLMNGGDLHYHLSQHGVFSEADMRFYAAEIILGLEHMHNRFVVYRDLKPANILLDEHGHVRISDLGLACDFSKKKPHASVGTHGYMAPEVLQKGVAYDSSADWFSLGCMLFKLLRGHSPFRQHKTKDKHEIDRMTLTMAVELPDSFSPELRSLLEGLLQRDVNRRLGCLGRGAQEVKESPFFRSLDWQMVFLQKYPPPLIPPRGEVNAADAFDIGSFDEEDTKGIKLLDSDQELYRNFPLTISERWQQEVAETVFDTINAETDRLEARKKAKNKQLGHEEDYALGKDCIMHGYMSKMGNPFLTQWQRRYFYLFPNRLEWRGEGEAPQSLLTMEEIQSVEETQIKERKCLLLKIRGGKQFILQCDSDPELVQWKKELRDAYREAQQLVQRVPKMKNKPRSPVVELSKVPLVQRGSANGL

[10] = molecular target: Beta-2 adrenergic receptor (Homo sapiens) (UniProt P07550); assay: agonist-induced loss of surface beta2AR – cell-based, FAP fluorogen, flow cytometry, validation set, pilot screen (AID 504459;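 active = percent response above 42, roughly 3 SD of non-fluorescent test compounds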;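 note: agonist-driven loss of surface beta2AR via internalization measured by FAP dye flow cytometry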); details: Am2.2-beta2AR cells, at 10 µM, stronger effect = higher value
Chain of Beta-2 adrenergic receptor (Homo sapiens) (P07550 whole entry, looked up): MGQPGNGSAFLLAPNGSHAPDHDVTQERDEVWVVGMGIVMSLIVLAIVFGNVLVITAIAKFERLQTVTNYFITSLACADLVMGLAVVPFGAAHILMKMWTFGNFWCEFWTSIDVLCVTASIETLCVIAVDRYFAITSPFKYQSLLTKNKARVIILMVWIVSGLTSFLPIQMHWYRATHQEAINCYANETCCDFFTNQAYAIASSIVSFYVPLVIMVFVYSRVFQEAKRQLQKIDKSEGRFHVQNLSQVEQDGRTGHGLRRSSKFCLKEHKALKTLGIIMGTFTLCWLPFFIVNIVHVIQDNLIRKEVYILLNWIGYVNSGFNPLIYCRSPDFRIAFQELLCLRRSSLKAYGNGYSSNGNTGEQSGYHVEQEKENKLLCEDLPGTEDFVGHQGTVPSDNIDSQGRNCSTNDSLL

[11] = molecular target: AP-2 complex subunit beta (Homo sapiens) (UniProt P63010); assay: beta-arrestin/AP2 interaction blockers – biochemical, validation set, GST-AP2 beads, flow cytometry, pilot screen (AID 504541;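 active = inhibition above 54%, about 3 SD of non-fluorescent compounds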;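 note: AP2 carries R879A mutation and is captured from E. coli lysate; bead-bound FITC arrestin peptide fluorescence measuring arrestin peptide binding to AP2; 0% = DMSO wells and 100% = excess unlabeled arrestin peptide control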); details: FITC arrestin peptide, at 10 µM, stronger effect = higher value, AP2 beta2 appendage fragment, R879A mutant
Chain of AP-2 complex subunit beta (Homo sapiens) (P63010 whole entry, looked up, the tested form may be a part, one chain of several): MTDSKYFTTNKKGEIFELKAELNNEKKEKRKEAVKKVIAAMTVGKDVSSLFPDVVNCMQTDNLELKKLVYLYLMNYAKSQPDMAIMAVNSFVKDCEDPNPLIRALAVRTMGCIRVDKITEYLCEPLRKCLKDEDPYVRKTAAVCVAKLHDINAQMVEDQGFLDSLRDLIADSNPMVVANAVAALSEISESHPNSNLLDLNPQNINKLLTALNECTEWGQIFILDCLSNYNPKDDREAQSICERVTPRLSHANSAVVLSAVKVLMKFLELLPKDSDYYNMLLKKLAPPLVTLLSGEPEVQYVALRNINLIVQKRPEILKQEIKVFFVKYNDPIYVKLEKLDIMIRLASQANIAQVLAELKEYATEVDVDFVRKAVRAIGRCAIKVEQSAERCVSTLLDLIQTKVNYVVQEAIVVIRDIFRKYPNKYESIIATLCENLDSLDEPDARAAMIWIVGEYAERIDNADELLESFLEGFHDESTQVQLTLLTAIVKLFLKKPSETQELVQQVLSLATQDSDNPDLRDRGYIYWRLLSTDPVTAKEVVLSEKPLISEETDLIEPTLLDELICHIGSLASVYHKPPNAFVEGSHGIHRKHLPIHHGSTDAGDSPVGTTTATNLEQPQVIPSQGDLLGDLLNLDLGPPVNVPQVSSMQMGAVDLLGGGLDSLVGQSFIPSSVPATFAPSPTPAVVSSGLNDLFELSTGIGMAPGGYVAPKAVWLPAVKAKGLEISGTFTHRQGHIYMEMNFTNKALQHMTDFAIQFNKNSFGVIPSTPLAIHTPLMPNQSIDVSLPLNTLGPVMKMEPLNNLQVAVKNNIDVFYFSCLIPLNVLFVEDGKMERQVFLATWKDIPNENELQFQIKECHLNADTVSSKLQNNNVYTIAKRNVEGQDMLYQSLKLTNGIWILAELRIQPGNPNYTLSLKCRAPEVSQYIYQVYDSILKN

[12] = cytosolic pH regulators acting via V-ATPase – S. cerevisiae, pHLuorin, HTS validation (AID 504600; in the data active = response above about 15%;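 note: plate controls were DMSO for no effect and reference compound for full effect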); details: V-ATPase proton transport, at 10 µM, stronger effect = higher value
[13] = system: anti-desmoglein-3 scFv antibody binding to human DSG3; assay: blockers of pathogenic pemphigus antibody–desmoglein-3 binding – biochemical, validation compound set, bead-based, flow cytometry, pilot screen (AID 588368;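 active = binding below the plate cutoff, the plate median minus 3 SD, with a reading above zero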;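 note: signal is the median channel fluorescence of bead-bound GFP antibody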); details: Protein G beads, DSG3-Fc, scFv-GFP binding, at 10 µM, stronger effect = lower value
[14] = Nile Red efflux blockade in pump-expressing yeast – validation compound set, multiplex, phenotypic, pilot screen (AID 588506;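 active = efflux inhibition above 0.42, the validation set average plus 4 SD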;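 note: Nile Red retained in cells so higher fluorescence means more efflux inhibition; 0 = negative control wells and 1 = enniatin B 25 µM full block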); details: S. cerevisiae pump-expressing triplex, Nile Red efflux flow cytometry; at 10 µM; stronger effect = higher value; the pumps come from Candida albicans
[15] = molecular target: ATP-binding cassette sub-family B member 6 (Homo sapiens) (UniProt Q9NP58); assay: blockers of ABCB6-driven porphyrin uptake – K562-ABCB6 cells, flow cytometry, validation set, pilot screen (AID 588550;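 active = inhibition above the screen-wide mean plus 3 SD, about 51%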;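 note: 0% = DMSO wells and 100% = benzethonium chloride 70 µM positive control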); details: K562-ABCB6 porphyrin accumulation, 1 h, at 10 µM, stronger effect = higher value
Chain of ATP-binding cassette sub-family B member 6 (Homo sapiens) (Q9NP58 whole entry, looked up): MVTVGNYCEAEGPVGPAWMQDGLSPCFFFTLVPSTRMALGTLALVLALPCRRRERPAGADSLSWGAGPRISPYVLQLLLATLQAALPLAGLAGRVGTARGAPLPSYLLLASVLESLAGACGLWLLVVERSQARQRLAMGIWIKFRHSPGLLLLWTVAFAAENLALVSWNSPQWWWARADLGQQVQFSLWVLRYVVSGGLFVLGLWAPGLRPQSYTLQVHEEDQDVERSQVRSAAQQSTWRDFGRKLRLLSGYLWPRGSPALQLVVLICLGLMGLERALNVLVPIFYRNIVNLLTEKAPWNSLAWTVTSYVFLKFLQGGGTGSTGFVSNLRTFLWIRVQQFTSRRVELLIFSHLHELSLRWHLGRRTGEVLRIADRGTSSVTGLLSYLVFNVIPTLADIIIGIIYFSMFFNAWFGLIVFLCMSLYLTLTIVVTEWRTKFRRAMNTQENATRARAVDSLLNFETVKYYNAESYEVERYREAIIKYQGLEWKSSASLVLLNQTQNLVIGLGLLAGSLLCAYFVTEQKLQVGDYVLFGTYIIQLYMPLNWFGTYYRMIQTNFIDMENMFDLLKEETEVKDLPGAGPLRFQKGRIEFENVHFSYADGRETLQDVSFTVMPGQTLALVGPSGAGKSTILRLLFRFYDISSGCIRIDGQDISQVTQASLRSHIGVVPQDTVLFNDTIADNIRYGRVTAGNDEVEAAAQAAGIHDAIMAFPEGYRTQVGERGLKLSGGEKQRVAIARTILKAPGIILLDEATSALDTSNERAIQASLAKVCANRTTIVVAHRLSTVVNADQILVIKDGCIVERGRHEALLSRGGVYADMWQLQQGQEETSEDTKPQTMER

[16] = AML differentiation inducers, ER-HoxA9 marrow cells – cell-based, GFP/MAC1 double positive, flow cytometry, validation set, primary screen (AID 588685;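 active = differentiation response of at least 50%, scaled between solvent and reference control, from cells with both markers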;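 note: compound exposure lasts four days before antibody staining and flow analysis; 0% = DMSO wells and 100% = 5 µM fulvestrant positive control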); details: stronger effect = higher value, normalized: vehicle 0, fulvestrant 100

| SMILES | percent of DMSO control GFP [1] | GFP response vs DMSO [2] | percent response of DMSO control [3] | GFP response vs DMSO [4] | GFP response, % of DMSO [5] | double positive events [6] | vesicle binding response [6] | inhibition [7] | superoxide response (% of plate) [8] | aptamer binding inhibition [9] | response [10] | inhibition [11] | response [12] | binding (% of control) [13] | efflux inhibition (fraction of control) [14] | inhibition [15] | differentiation response [16] |
| --- | --- | --- | --- | --- | --- | --- | --- | --- | --- | --- | --- | --- | --- | --- | --- | --- | --- |
| CC12CN3CC(C)(CN(C1)C3c1ccc(Cl)cc1Cl)C2=O (centres undefined) | 103% (inactive) | 98.3% (inactive) | 112% (inactive) | 94.7% (inactive) | 104% (inactive) | 67.5% | 387% (inactive) | 5.77% (inactive) | 98.9% (inactive) | 4% (inactive) | -10.5% (inactive) | -0.61% (inactive) | -0.6% (inactive) | 95.1% (inactive) | -0.01 (inactive) | -3% (inactive) | -8.55% (inactive) |
| Cc1nc(-c2coc3c(CN(C)C)c(O)ccc3c2=O)cs1 | 92.6% (inactive) | 131% (inactive) | 104% (inactive) | 85.8% (inactive) | 88% (inactive) | 61.6% | 143% (inactive) | -26.5% (inactive) | 98.6% (inactive) | 6% (inactive) | 4.53% (inactive) | 2.27% (inactive) | -0.21% (inactive) | 105% (inactive) | -0.46 (inactive) | 11% (inactive) | -1.64% (inactive) |
| O=Cc1ccccc1Oc1ccccc1 | 93.3% (inactive) | 125% (inactive) | 115% (inactive) | 86.4% (inactive) | 90.3% (inactive) | 57.3% | 200% (inactive) | -14.9% (inactive) | 107% (inactive) | -5% (inactive) | -1.17% (inactive) | 32.8% (inactive) | -3.79% (inactive) | 107% (inactive) | 0.12 (inactive) | -2% (inactive) | 33.6% (inactive) |
| CC1(C#CC[N+]2(C)CCCCC2)CCC2C(O1)c1ccccc1OC2(C)C (centres undefined) | 103% (inactive) | 102% (inactive) | 107% (inactive) | 91.5% (inactive) | 106% (inactive) | 60.2% | 95.6% (inactive) | -6.45% (inactive) | 101% (inactive) | -11% (inactive) | 5.86% (inactive) | -11.4% (inactive) | 2.59% (inactive) | 101% (inactive) | 0.07 (inactive) | -6% (inactive) | -10.4% (inactive) |
| CC12CC(c3ccccc3O1)C(C(=O)N1CCOCC1)C(=O)N2 (centres undefined) | 100% (inactive) | 103% (inactive) | 101% (inactive) | 85.2% (inactive) | 101% (inactive) | 60.3% | 53.4% (inactive) | 2.55% (inactive) | 107% (inactive) | 6% (inactive) | 6.73% (inactive) | -22.1% (inactive) | 0.44% (inactive) | 103% (inactive) | -0.34 (inactive) | 8% (inactive) | -1.88% (inactive) |
| COc1ccc(C(=O)Nc2ncc3c(n2)CC(C)CC3=O)cc1 (centres undefined) | 98% (inactive) | 105% (inactive) | 105% (inactive) | 110% (inactive) | 104% (inactive) | 48.3% | 83.7% (inactive) | -12.7% (inactive) | 99.5% (inactive) | -2% (inactive) | 2.81% (inactive) | 61.9% (active) | -6.31% (inactive) | 95.3% (inactive) | 0.01 (inactive) | 15% (inactive) | -7.2% (inactive) |
| CCNC(=O)C12CCC(C)(C(=O)O1)C2(C)C (centres undefined) | 105% (inactive) | 102% (inactive) | 102% (inactive) | 95.8% (inactive) | 101% (inactive) | 60.6% | 120% (inactive) | 8.28% (inactive) | 105% (inactive) | 2% (inactive) | 6.09% (inactive) | 6.39% (inactive) | 2.81% (inactive) | 95.7% (inactive) | -0.54 (inactive) | 7% (inactive) | 1.17% (inactive) |
